Assay results from PubChem BioAssay (EPA / NIEHS).
Active and inactive are the calls of the source. How the source made its calls: active means hit-call score of the fitted dose curve at least 0.9, where 1 is the maximum; inactive means score below 0.9.

What was measured:
Conditions in all cases: mRNA level, 48 h; actives raise or lower the signal
[1] = read-out: Cytochrome P450 (CYP1A2), CYP1A2 (gene 1544); assay: LTEA_HepaRG_CYP1A2: Life Technologies and Expression Analysis (LTEA) Assay for Cytochrome P450 (CYP1A2) using HepaRG (AID 2283479);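 on AC50: TaqMan qRT-PCR transcript level normalized to ACTB GAPDH and POLR2A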
How it was run: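 CYP1A2 transcript measured by TaqMan qRT-PCR against three housekeeping genes after 48-hour chemical exposure of HepaRG cells. Eight-point half-log series topping at 100 uM in 0.5% DMSO, duplicates; gain or loss fitted relative to vehicle.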

[2] = read-out: cysteine-aspartic acid protease (CASP8), CASP8 (gene 841); assay: LTEA_HepaRG_CASP8: Life Technologies and Expression Analysis (LTEA) Assay for cysteine-aspartic acid protease (CASP8) using HepaRG (AID 2283480)
How it was run: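 HepaRG, 48 h exposure, duplicate wells; 8 conc, half-log from 100 uM, 0.5% DMSO. Serum-free induction medium. CASP8 mRNA by TaqMan qRT-PCR, norm. ACTB/GAPDH/POLR2A; gain/loss fitted vs DMSO.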

[3] = read-out: Cytochrome P450 (CYP2B6), CYP2B6 (gene 1555); assay: LTEA_HepaRG_CYP2B6: Life Technologies and Expression Analysis (LTEA) Assay for Cytochrome P450 (CYP2B6) using HepaRG (AID 2283481)
How it was run: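 CYP2B6 transcript level quantified by qRT-PCR against three housekeeping genes, fitted bidirectionally relative to DMSO. HepaRG cultures received chemicals for 48 h, 8-point half-log series from 100 uM in 0.5% DMSO, duplicate wells, serum-free induction medium.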

[4] = read-out: Cytochrome P450 2C19 (Homo sapiens) (UniProt P33261); assay: LTEA_HepaRG_CYP2C19: Life Technologies and Expression Analysis (LTEA) Assay for CYP2C19 using HepaRG (AID 2283482)
How it was run: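 CYP2C19 transcript levels by qRT-PCR, normalized to three housekeeping genes, in HepaRG cells after 48 h chemical exposure. Eight-point half-log series topping at 100 uM, 0.5% DMSO vehicle. Increases and decreases both fitted against DMSO.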

CYP2C8 (gene 1558) = assay: LTEA_HepaRG_CYP2C8: Life Technologies and Expression Analysis (LTEA) Assay for CYP2C8 using HepaRG (AID 2283483)
How it was run: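 CYP2C8 mRNA induction or loss, by qRT-PCR normalized to ACTB/GAPDH/POLR2A, is read in HepaRG cells after 48 h treatment. Concentrations run from 100 uM down in half-log dilutions, with 0.5% DMSO as vehicle and baseline.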

CYP2C9 (gene 1559) = assay: LTEA_HepaRG_CYP2C9: Life Technologies and Expression Analysis (LTEA) Assay for CYP2C9 using HepaRG (AID 2283484)
How it was run: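 Cells plated 48 h, switched to serum-free induction medium, then treated in duplicate for 48 h at eight concentrations (max 100 uM, 0.5% DMSO). RNA then analysed by qRT-PCR for CYP2C9; curves fitted in both directions relative to DMSO.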

CYP2E1 (gene 1571) = assay: LTEA_HepaRG_CYP2E1: Life Technologies and Expression Analysis (LTEA) Assay for CYP2E1 using HepaRG (AID 2283485)
How it was run: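 Differentiated HepaRG cells were treated in duplicate for 48 h with chemicals in 0.5% DMSO, from 100 uM downward in half-log dilutions. RNA was then analysed by qRT-PCR for CYP2E1 induction or loss.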

CYP4A11 (gene 1579) = assay: LTEA_HepaRG_CYP4A11: Life Technologies and Expression Analysis (LTEA) Assay for CYP4A11 using HepaRG (AID 2283486)
How it was run: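 Readout is CYP4A11 transcript level by qRT-PCR, normalized to three housekeeping genes and fitted bidirectionally against 0.5% DMSO. Human HepaRG cells were treated 48 h, in duplicate, with an 8-point half-log series topping at 100 uM.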

[5] = read-out: Cytochrome P450 3A4 (Homo sapiens) (UniProt P08684); assay: LTEA_HepaRG_CYP3A4: Life Technologies and Expression Analysis (LTEA) Assay for CYP3A4 using HepaRG (AID 2283487)
How it was run: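 HepaRG, 48 h exposure, 8-pt CRC from 100 uM (half-log), 0.5% DMSO, duplicates; serum-free induction medium. Readout: CYP3A4 mRNA, qRT-PCR, ACTB/GAPDH/POLR2A normalization. Bidirectional fit vs DMSO.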

[6] = read-out: DNA damage-inducible transcript 3 (DDIT3), DDIT3 (gene 1649); assay: LTEA_HepaRG_DDIT3: Life Technologies and Expression Analysis (LTEA) Assay for DNA damage-inducible transcript 3 (DDIT3) using HepaRG (AID 2283488)
How it was run: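 Changes in DDIT3 transcript, in either direction relative to 0.5% DMSO vehicle, were quantified by TaqMan qRT-PCR after 48 h chemical exposure of HepaRG cells at 8 concentrations, maximum 100 uM.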

[7] = read-out: Early growth response protein 1 (EGR1) transcription factor, EGR1 (gene 1958); assay: LTEA_HepaRG_EGR1: Life Technologies and Expression Analysis (LTEA) Assay for Early growth response protein 1 (EGR1) transcription factor using HepaRG (AID 2283490)
How it was run: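 Read-out is EGR1 mRNA level by qRT-PCR, normalized to three housekeeping genes and analysed for gain or loss of signal against 0.5% DMSO. Source cells: human HepaRG, treated 48 h at up to 100 uM in half-log dilutions.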

[8] = read-out: Ezrin (EZR), EZR (gene 7430); assay: LTEA_HepaRG_EZR: Life Technologies and Expression Analysis (LTEA) Assay for Ezrin (EZR) using HepaRG (AID 2283491)
How it was run: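 Read-out is EZR transcript level by qRT-PCR, normalized to three housekeeping genes and fitted bidirectionally against the DMSO control. Human HepaRG cells received test chemicals for 48 h at eight half-log concentrations up to 100 uM in 0.5% DMSO.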

[9] = read-out: Cytochrome P450 3A7 (Homo sapiens) (UniProt P24462); assay: LTEA_HepaRG_CYP3A7: Life Technologies and Expression Analysis (LTEA) Assay for CYP3A7 using HepaRG (AID 2283492)
How it was run: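 CYP3A7 transcript measured by qRT-PCR (ACTB, GAPDH, POLR2A normalization) after 48 h chemical exposure of HepaRG cells in duplicate. Eight half-log concentrations, maximum 100 uM, 0.5% DMSO vehicle; bidirectional curve fitting against DMSO baseline.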

CYP3A5 (gene 1577) = assay: LTEA_HepaRG_CYP3A5: Life Technologies and Expression Analysis (LTEA) Assay for CYP3A5 using HepaRG (AID 2283493)
How it was run: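 mRNA induction or loss of CYP3A5 assessed in HepaRG after 48 h dosing, 100 uM top concentration, duplicate wells; TaqMan qRT-PCR with ACTB, GAPDH, POLR2A normalization; 0.5% DMSO as negative control.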

[10] = read-out: Cytochrome P450 4A22 (Homo sapiens) (UniProt Q5TCH4); assay: LTEA_HepaRG_CYP4A22: Life Technologies and Expression Analysis (LTEA) Assay for Cytochrome P450 4A22 (CYP4A22) using HepaRG (AID 2283495)
How it was run: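 Gene expression measured by qRT-PCR against three housekeeping genes (ACTB, GAPDH, POLR2A), with gain or loss fitted relative to 0.5% DMSO vehicle. HepaRG cultures received 48 h chemical treatment, top concentration 100 uM, half-log steps, duplicate wells.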

[11] = read-out: Cytochrome P450 7A1 (Homo sapiens) (UniProt P22680); assay: LTEA_HepaRG_CYP7A1: Life Technologies and Expression Analysis (LTEA) Assay for Cytochrome P450 7A1 (CYP7A1) using HepaRG (AID 2283496)
How it was run: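 Gene expression endpoint in human HepaRG liver cells treated for 48 h with test chemicals (up to 100 uM, 0.5% DMSO). Values come from bidirectional concentration-response fitting versus DMSO.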

[12] = read-out: Glutathione S-Transferase (GSTA2), GSTA2 (gene 2939); assay: LTEA_HepaRG_GSTA2: Life Technologies and Expression Analysis (LTEA) Assay for Glutathione S-Transferase (GSTA2) using HepaRG (AID 2283497)
How it was run: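 HepaRG, 48 h dosing, 8-pt half-log CRC from 100 uM, 0.5% DMSO vehicle, n=2; RNA → Fluidigm TaqMan qRT-PCR; GSTA2 vs ACTB/GAPDH/POLR2A; gain/loss fit vs DMSO.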

[13] = read-out: Glutamate-cysteine ligase catalytic (GCLC), GCLC (gene 2729); assay: LTEA_HepaRG_GCLC: Life Technologies and Expression Analysis (LTEA) Assay for Glutamate-cysteine ligase catalytic (GCLC) using HepaRG (AID 2283498)
How it was run: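 Read-out is GCLC transcript level by Fluidigm-based TaqMan qRT-PCR, normalized to three housekeeping genes and fitted in both directions relative to 0.5% DMSO. Human HepaRG cells received chemicals for 48 h, up to 100 uM.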

[14] = read-out: Pro-epidermal growth factor (Homo sapiens) (UniProt P01133); assay: LTEA_HepaRG_EGF: Life Technologies and Expression Analysis (LTEA) Assay for Epidermal growth factor (EGF) using HepaRG (AID 2283489)
How it was run: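 EGF transcript measured by Fluidigm TaqMan qRT-PCR with three housekeeping genes for normalization, 48 h after dosing HepaRG cultures in duplicate (top 100 uM, half-log steps, 0.5% DMSO vehicle). Gain or loss relative to DMSO fitted.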

[15] = read-out: Fatty Acid-Binding Protein 1 (FABP1), FABP1 (gene 2168); assay: LTEA_HepaRG_FABP1: Life Technologies and Expression Analysis (LTEA) Assay for Fatty Acid-Binding Protein 1 (FABP1) using HepaRG (AID 2283494)
How it was run: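 HepaRG, 48 h post-plating switched to serum-free induction medium, then dosed 48 h (duplicate, 8 pts, ≤100 uM, 0.5% DMSO). RNA → Fluidigm TaqMan qRT-PCR, FABP1 normed to ACTB/GAPDH/POLR2A. Bidirectional curve fit vs DMSO.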

Measured: AC50

Sequence of Cytochrome P450 2C19 (Homo sapiens) (P33261 whole entry, looked up): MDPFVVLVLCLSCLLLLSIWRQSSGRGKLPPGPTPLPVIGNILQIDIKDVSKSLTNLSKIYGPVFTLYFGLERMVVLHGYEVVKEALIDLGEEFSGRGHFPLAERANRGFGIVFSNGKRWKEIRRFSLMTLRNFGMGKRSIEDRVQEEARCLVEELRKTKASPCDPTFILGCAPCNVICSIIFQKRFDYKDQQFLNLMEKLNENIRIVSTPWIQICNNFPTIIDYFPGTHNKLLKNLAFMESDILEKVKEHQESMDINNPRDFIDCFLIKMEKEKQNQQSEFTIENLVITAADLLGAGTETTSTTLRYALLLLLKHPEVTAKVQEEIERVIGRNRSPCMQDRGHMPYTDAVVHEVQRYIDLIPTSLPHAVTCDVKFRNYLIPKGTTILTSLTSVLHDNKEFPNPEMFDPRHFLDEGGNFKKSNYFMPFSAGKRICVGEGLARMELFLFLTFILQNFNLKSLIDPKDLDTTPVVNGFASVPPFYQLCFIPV
Sequence of Cytochrome P450 3A4 (Homo sapiens) (P08684 whole entry, looked up): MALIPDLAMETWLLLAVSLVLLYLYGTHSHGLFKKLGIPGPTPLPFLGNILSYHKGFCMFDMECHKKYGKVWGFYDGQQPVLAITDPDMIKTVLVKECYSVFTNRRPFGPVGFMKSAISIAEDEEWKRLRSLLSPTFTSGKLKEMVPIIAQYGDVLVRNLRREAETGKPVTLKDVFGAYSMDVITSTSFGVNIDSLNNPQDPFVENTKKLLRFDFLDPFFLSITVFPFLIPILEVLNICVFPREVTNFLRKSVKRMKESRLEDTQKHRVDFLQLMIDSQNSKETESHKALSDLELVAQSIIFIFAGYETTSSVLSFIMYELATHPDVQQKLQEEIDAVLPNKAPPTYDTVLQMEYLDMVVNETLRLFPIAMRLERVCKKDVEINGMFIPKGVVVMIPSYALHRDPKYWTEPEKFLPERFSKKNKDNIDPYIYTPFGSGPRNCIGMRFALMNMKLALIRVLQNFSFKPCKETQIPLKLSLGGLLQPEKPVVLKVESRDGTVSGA
Sequence of Cytochrome P450 3A7 (Homo sapiens) (P24462 whole entry, looked up): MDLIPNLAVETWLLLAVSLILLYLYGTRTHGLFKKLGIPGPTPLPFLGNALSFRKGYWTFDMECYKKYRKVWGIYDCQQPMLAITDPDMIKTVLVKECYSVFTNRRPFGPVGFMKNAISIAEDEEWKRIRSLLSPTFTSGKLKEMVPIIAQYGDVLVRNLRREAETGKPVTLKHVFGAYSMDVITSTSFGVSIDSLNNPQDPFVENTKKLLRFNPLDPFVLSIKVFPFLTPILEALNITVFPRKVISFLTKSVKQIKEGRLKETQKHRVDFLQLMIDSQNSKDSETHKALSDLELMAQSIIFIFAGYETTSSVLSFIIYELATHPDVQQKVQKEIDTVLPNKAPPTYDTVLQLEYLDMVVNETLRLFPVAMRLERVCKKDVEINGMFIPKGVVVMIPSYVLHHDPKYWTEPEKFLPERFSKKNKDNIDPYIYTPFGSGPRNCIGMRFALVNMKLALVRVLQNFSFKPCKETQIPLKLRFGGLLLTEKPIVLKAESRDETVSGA

CCCCCCc1ccc(O)cc1O
not listed: [14] | [15]
inactive: all other assays above

C1N2CN3CN1CN(C2)C3
active: [1] 68.7 µM
not listed: [15]
inactive: all other assays above

CNS(=O)(=O)c1cc(C(=O)N2CCC(CCN3C4CCC3CC(n3c(C)nc5ccccc53)C4)(c3cccc(F)c3)CC2)c(Cl)cc1F (stereo not given)
inactive: [2] | [5] | [7] | CYP3A5 (gene 1577) | [13]
active: [1] 27.2 µM | [3] 21.7 µM | [4] 50 µM | CYP2C8 (gene 1558) 25.7 µM | CYP2C9 (gene 1559) 19.2 µM | CYP2E1 (gene 1571) 17.7 µM | CYP4A11 (gene 1579) 18.5 µM | [6] 29 µM | [8] 29.6 µM | [15] 18.4 µM | [10] 22.7 µM | [11] 21.5 µM | [12] 31.8 µM
